Reference: PubChem BioAssay AID686979 (National Center for Advancing Translational Sciences (NCATS), 2013)
The whole screen tested about 420,000 compounds, of which about 50,000 (12%) were called active. Not shown: some 26% with an inconclusive outcome. The sample as a whole holds a higher share of actives than the screen did. Unmarked numbers belong to inactive results. Calls follow the shape of the dose curve; as a rule, active = well fitted inhibition curve with a large enough effect; inconclusive = small, poorly fitted or top-dose-only effect; inactive = flat fitted curve, though single readings scatter.

test: qHTS for Inhibitors of human tyrosyl-DNA phosphodiesterase 1 (TDP1): qHTS in cells in presence of CPT; conditions: chicken DT40 Tdp1-/-;hTDP1 cells + 20 nM CPT, ATP luminescence, 48 h; series mostly up to 46.2 µM; activity change, negative = growth inhibition: at the top concentration; also: nearly all actives have a fitted effect of over 55% in size
In short: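 Chicken DT40 Tdp1-/- cells stably complemented with human TDP1 were seeded at 400 cells/well in medium containing 20 nM camptothecin, exposed to pin-transferred compounds, and grown at 37 °C for at least 48 hr. Viability was read as ATP luminescence.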
% is scaled to controls: 0 for no effect and ±100 for the full control effect; potency is read from the fitted curve at half-maximal effect.

Point of comparison: `CCOC(=O)C(C(=O)OCC)C(C#N)c1ccccc1` (stereo unspecified), “activity change, negative = growth inhibition” value -4.24%. Against it:
- N#C/C(C(=O)N1CCOCC1)=C1/SC(Cc2ccc(F)cc2)C(=O)N1c1ccccc1 (stereo unspecified) — higher, 10.3%
- COc1ccc(S(=O)(=O)N2CCN(CC(=O)N3CCOCC3)CC2)cc1OC — higher, 0.861%
- O=C(O)CCC(=O)Nc1ccc(OCC2CCCO2)cc1 (stereo unspecified) — higher, 19.8%
- Cc1ccsc1-c1cc(C(=O)O)c2c(ccc3ccccc32)n1 — higher, 10.3%
- CC(=O)C1=C(O)C(=O)N(c2ccc(Br)cc2)C1c1ccc([N+](=O)[O-])cc1 (stereo unspecified) — higher, 23.1%
- CCn1c(CNC(=O)c2ccccc2)nnc1SCC(=O)N1CCN(c2ccccc2)CC1 — higher, -0.967%
- CCOC(=O)N1CCC(NC(=O)C(NS(=O)(=O)c2ccc3c(c2)CCN3C(=O)CC)C(C)C)CC1 (stereo unspecified) — higher, -1.88%
- Cc1ccc(NS(=O)(=O)c2ccc3c(c2)NC(=O)CO3)cc1 — lower, -25.8%
- Cc1cc2c(cc1S(=O)(=O)NCc1ccc(Cl)cc1)OCC(=O)N2 — higher, -4.04%
- CC1CCCCC12NC(=O)N(CC(=O)OCC(=O)NCc1ccc(F)cc1)C2=O (stereo unspecified) — higher, 6.76%
- CC(=O)C[C@@H]1OC[C@H](CO)N1S(=O)(=O)c1ccc(C)cc1 — lower, -5.46%
- COC(=O)c1ccccc1NC(=O)CSc1ccccn1 — higher, 2.84%
- CCOC(=O)c1cnc(SCC(=O)NCc2ccco2)nc1N — higher, -2.75%
- O=C(CSc1nc2ccccc2c(=O)n1CCCO)NC1CC1 — higher, -3.57%
- COc1ccc(CCNC(=O)C2CCCN2C(=O)Nc2ccccc2)cc1OC (stereo unspecified) — higher, 1.85%
- COc1ccc(CCNC(=O)CCC(=O)NC2CCCCC2)cc1OC — lower, -17.8%
- COc1ccc(C(=O)NCCNc2ccc([N+](=O)[O-])cn2)cc1 — lower, -12.2%
- COc1ccc2c(C(=O)c3ccc(C)cc3)n(CCC(N)=O)[n+]([O-])c2c1 — lower, -8.64%
- Cc1cc(C)cc(OCC(=O)NC(C)c2ccccc2)c1 (stereo unspecified) — higher, -1.12%
- O=C(/C=C/c1cccc([N+](=O)[O-])c1)OCC(=O)N1CCOCC1 — lower, -14.9%
- OC[C@@H]1CN(Cc2ccc(Cl)cc2)C[C@H](n2cnc3c(NCc4ccncc4)ncnc32)O1 — lower, -15.7%
- OC[C@@H]1CN(C2CCCC2)C[C@H](n2cnc3c(NC4CCC4)ncnc32)O1 — higher, -0.382%
- COc1ccc(C2C3=C(OC(C)=O)c4ccccc4C3=Nc3c2c(=O)n(C)c(=O)n3C)cc1 (stereo unspecified) — lower, -17.3%
- Cc1cccc([C@@H]2[C@@H]3C(=O)N(C)C(=O)[C@@H]3[C@@H]3C(=O)Nc4ccccc4C(=O)N23)c1 — higher, 0.49%
- COc1ccc(/C=C/c2nnc(NC(=O)C(C)C)s2)cc1 — higher, -1.28%
- O=C(Cn1cc(C(=O)C2CC2)c2ccccc21)Nc1ccccc1Cl — lower, -8.18%
- O=C(Nc1cccc(-n2cnnn2)c1)c1cccnc1 — higher, 0.855%
- COc1ccc(CNC(=O)C2=Cc3cccc(OC)c3OC2)cc1OC — lower, -8.55%
- O=S(=O)(c1cccc2nonc12)N1CCN(c2cccc(Cl)c2)CC1 — lower, -28.1%
- COC(=O)c1c(NC(=O)c2ccc(Cl)c(Cl)c2)sc2c1CCCC2 — higher, 0.169%
- CCOCC(=O)Nc1sc2c(c1C(=O)OCC)CCCC2 — lower, -28.4%
- CCOC(=O)c1c(NC(=O)/C(C#N)=C/c2ccccc2)sc2c1CCC2 — higher, -3.28%
- COC(=O)c1c(NC(=O)CCCC(=O)O)sc2c1CCCCC2 — higher, 2.67%
- O=C(NC1CCCCC1)c1cc(C2CC2)on1 — higher, 8.81%
- COC(=O)CC(CC(=O)OC)n1cccc1 — higher, 3.57%
- CCCN(CCC)CC(O)COc1ccccc1C(=O)Nc1ccccc1 (stereo unspecified) — lower, -16.1%
- CCCNC(=O)CCC(=O)N1Cc2ccccc2Oc2ncccc21 — lower, -11.4%
- Cc1ccc(CNC(=O)c2c(-c3ccccc3)noc2C)cc1 — higher, 8.05%
- Cc1onc(-c2ccccc2Cl)c1C(=O)NCCn1ccc2ccccc21 — lower, -18.3%

With `CCn1c2c(c(=O)n3ncc(C(=O)N4CCN(c5ccccc5)CC4)c13)CN(Cc1ccc(OC)cc1)CC2` the Potency was 16.4 µM (active).
In the case of `Cc1cc(C)cc(NS(=O)(=O)c2cc3c(cc2C)NC(=O)CO3)c1`, the Potency is reported as 16.4 µM (active).
In the case of `CCOC(=O)c1cnc(SCC(=O)Nc2ccccc2C(=O)OC)nc1N`, the Potency is reported as 16.4 µM (active).
In the case of `COc1ccc(CCNC(=O)c2c3c(nc4ccccc24)C(=O)N(C2CCCCC2)C3)cc1OC`, the Potency is reported as 20.6 µM (active).
For `CCOC(=O)/C=C/C(=O)OCC(=O)NC(c1ccccc1)c1ccccc1`, the Potency was 5.8 µM (active).
For `OC[C@@H]1CN(Cc2ccc(-c3ccccc3)cc2)C[C@H](n2cnc3c(NC4CCCC4)ncnc32)O1`, the Potency was 1.03 µM (active).
For `Cc1cccc(C2c3c(n(C)c(=O)n(C)c3=O)N=C3c4ccccc4C(=O)C32)c1` (stereo unspecified), the Potency was 8.2 µM (active).
For `COC(=O)c1c(NC(=O)COC(=O)[C@@H](NS(=O)(=O)c2ccccc2)C(C)C)sc2c1CCC2`, the Potency was 18.4 µM (active).
In the case of `CCc1ccc(N(CC(=O)Nc2sc3c(c2C(=O)OC)CCCC3)S(C)(=O)=O)cc1`, the Potency is reported as 23.1 µM (active).
In the case of `Cc1ccc2cc(CCNC(=O)c3c(-c4ccccc4Cl)noc3C)c(=O)[nH]c2c1`, the Potency is reported as 23.1 µM (active).

For `COc1cc(=O)n2c(c1C(=O)NC(C)c1ccco1)CCN(Cc1cc(C)cc(C)c1)CC2` (stereo unspecified), the activity change, negative = growth inhibition was -2.45% [at 9.04 µM].
